Screens: PubChem, National Center for Advancing Translational Sciences (NCATS)
A selection: hits, their analogues and other compounds. The true share with any hit is near 9.4%.
Rab9 promoter act = activators of Rab9 promoter. Potency, µM (doses to about 9.22 µM), actives largely listed as activators. Huh7 Rab9 promoter-luciferase reporter, luminescence, 24 h. AID 485297. hit rate 2.8% among 320,000; also: nearly all actives have a fitted effect of over 60% in size
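Huh7 reporter line, Rab9 promoter upstream of luciferase. Compound exposure 24 h at 37 °C in reduced-serum medium with 10% FBS. Read-out: luminescence.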
SMN2 splice up = increases expression of the SMN2 splice variant. HEK293 SMN2-luciferase splicing reporter, luminescence, 30-36 h. Potency, µM (series often up to 46.1 µM), most hits filed as activators. hit rate 2.8% among 210,000. AID 1458; also: nearly all actives have a fitted effect of over 55% in size
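HEK293 cells carry an SMN2 minigene-luciferase reporter in which exon 7 inclusion puts luciferase in frame. Cells were seeded at 2000 cells/well, attached for 10-12 hours, then exposed to compounds for 30-36 hours at 37C before ONE-Glo luminescence.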
ELG1 DNA repair = blocks ELG1-dependent DNA repair in HEK293T cells; HEK293T ELG1-luciferase reporter, luminescence, 16 h; DNA damage induced by 5-fluorouridine; Potency, µM (series often up to 46.1 µM), hits mostly inhibitors; hit rate 2.3% among 330,000; also: nearly all actives have a fitted effect of over 55% in size
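Reporter activity after DNA damage by 5-fluorouridine is monitored. Compound-treated cells incubate 16 hr at 37 °C, then ONE-Glo is added for 30 min before luminescence reading.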
ELG1 genotox = genotoxicity induction in ELG1-luciferase HEK293T cells | Potency, µM (series often up to 46 µM), usual class: activators | hit rate 1.3% among 330,000 | HEK293T ELG1-luciferase reporter, luminescence, 16 h; also: nearly all actives have a fitted effect of over 60% in size
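Genotoxic stress is detected as increased luminescence from luciferase-tagged ELG1 in HEK293T cells, measured with ONE-Glo after a 16 hr treatment at 37 °C.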
NPC1 promoter act = activators of NPC1 promoter. Huh7 NPC1 promoter luciferase reporter, 24 h. Potency, µM (series often up to 9.22 µM), most hits filed as activators. hit rate 2.4% among 320,000. AID 485313; also: nearly all actives have a fitted effect of over 60% in size
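Huh7 reporter cells (NPC1 promoter driving luciferase) are dosed with compound for 24 h at 37 °C, 5% CO2; luciferase detection reagent is then added and luminescence measured after 10 min at ambient temperature.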
FLuc modulator = firefly luciferase modulation, counter-screen for miR-21 project; purified FLuc, Km substrates, luminescence inhibition; hit rate 6.9% among 360,000; Potency, µM (top dose mostly 57.5 µM), most hits filed as inhibitors; also: nearly all actives have a fitted effect of over 55% in size
Target sequence (P08659 whole entry, looked up): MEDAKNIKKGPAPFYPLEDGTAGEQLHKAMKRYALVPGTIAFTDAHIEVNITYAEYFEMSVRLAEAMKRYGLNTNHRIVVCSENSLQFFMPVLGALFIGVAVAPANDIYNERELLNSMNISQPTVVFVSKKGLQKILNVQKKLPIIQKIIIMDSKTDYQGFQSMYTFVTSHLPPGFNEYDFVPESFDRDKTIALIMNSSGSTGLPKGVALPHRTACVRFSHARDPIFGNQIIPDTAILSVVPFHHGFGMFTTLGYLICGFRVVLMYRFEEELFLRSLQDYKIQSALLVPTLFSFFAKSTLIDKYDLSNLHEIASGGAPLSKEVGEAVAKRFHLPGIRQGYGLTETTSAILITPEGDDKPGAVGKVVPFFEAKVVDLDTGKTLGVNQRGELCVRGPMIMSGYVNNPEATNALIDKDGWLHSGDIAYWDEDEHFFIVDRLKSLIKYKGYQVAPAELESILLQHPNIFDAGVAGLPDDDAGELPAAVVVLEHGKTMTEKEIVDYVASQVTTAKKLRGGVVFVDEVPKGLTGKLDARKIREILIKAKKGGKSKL
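Purified P. pyralis luciferase, 10 nM final, with Km-level 10 uM D-luciferin and 10 uM ATP in 50 mM Tris acetate pH 7.5, 10 mM Mg acetate, 0.01% Tween-20, 0.05% BSA; 6-point qHTS titration about 60 µM downward; luminescence read.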
A number is an active result; i = inactive; ? = inconclusive; nt = no result given; [ ] = dose if it differs, or a comment. Calls follow the shape of the dose curve; as a rule, active = well fitted curve in the direction sought with a large enough effect; inconclusive = small, poorly fitted or top-dose-only effect, or another doubt; inactive = no such curve, though single readings can be large; an effect the other way counts as inactive or inconclusive.

SMILES	Rab9 promoter act	SMN2 splice up	ELG1 DNA repair	ELG1 genotox	NPC1 promoter act	FLuc modulator
CCC12CN3CC(C)(CN(C1)C3c1ccccc1C)C2=O (centres undefined)	nt	i	nt	nt	nt	i
Cc1ccc(OCC(=O)N2CCN(C(=O)c3cccc(F)c3)CC2)cc1	i	i	i	i	i	i
OC1CCN(c2c3c(nc4cc(-c5ccc(F)cc5)nn24)CCC3)CC1	i	i	?	i	i	?
COc1ccc(-c2csc3ncnc(N4CCN(C(=O)c5ccco5)CC4)c23)cc1	i	nt	7.3µM	i	i	i
CC(Cc1cccnc1)NC(=O)c1cc(COc2ccc(F)cc2F)on1 (centres undefined)	i	nt	i	i	i	i
COc1cccc(N/C=C/C(=O)c2ccc(Cl)cc2)c1	0.5µM	4.5µM	?	1.2µM	0.5µM	0.54µM
CC(C)(C)c1ccc(C(=O)NCCC(=O)Nc2cc(Cl)ccc2N2CCOCC2)cc1	i	nt	i	i	i	21µM
O=C(O)c1ccccc1C(=O)NCC(O)c1ccccc1 (centres undefined)	i	nt	i	i	i	i
CCCc1ccc(-c2cc(NC(=O)CSc3nnc(N)s3)n(-c3ccccc3)n2)cc1	1.3µM	nt	?	?	2.5µM	0.21µM
CCOC(=O)c1sc(NC(=O)c2cncc(Br)c2)nc1C	i	4.5µM	?	18µM	i	2.1µM
CC1=NN(c2ccccc2)C(=O)/C1=C\c1cc(C)n(-c2cccnc2)c1C	i	nt	i	i	i	2.69µM
COC(=O)c1c(/N=C/N(C)C)sc2c1CCN(c1ncc(C(F)(F)F)cc1Cl)C2	i	i	18µM	i	i	i
COc1ccccc1NCC(=O)c1ccc(C)c(C)c1	i	nt	?	i	i	16.9µM
O=C1C=C(NC2=CC3OC(c4ccccc4)OCC3OC2=O)CCC1 (centres undefined)	i	i	13µM	i	i	i
CC(C)CN1CC2(CCN(S(=O)(=O)c3ccccc3)CC2)C1	nt	i	nt	nt	nt	nt
c1coc(-c2nc3n(n2)C2(CCCCC2)[C@@H]2CCCC[C@@H]2N3)c1	nt	nt	nt	nt	nt	i
Cc1ccc(C(=O)COC(=O)c2cc(Cl)nc3ccccc23)cc1	i	i	i	i	i	11µM
CCCCc1ccc(NC(=O)c2cnccn2)cc1	0.794µM	3.16µM	?	?	0.501µM	2.39µM
COc1ccc(OC)c(/C=C/C(=O)OCC(=O)Nc2ccc(Cl)c(S(=O)(=O)N(C)C)c2)c1	i	i	i	i	i	?
CCCCOc1cccc(C(=O)Nc2ccc(S(=O)(=O)Nc3cc(C)on3)cc2)c1	i	nt	i	i	i	19µM
COc1ccc(C)cc1NC(=O)c1ccc2c(c1)N(Cc1cccc(Cl)c1)C(=O)c1ccccc1S2=O (centres undefined)	nt	nt	nt	nt	nt	i
COc1ccc2oc(=N)c(C(=O)Nc3ccc(F)cc3)cc2c1	?	nt	i	?	?	?
Nc1ccc(-c2nc3ccc([N+](=O)[O-])cc3[nH]2)cc1	1.4µM	3.5µM	?	3.7µM	2.2µM	3.4µM
O=C(N/N=C/c1ccccn1)c1ccc2nc[nH]c2c1	i	nt	?	i	i	?
COc1ccc(NC(=S)/N=C(\N)Nc2nc(C)c3ccccc3n2)cc1	i	nt	?	i	i	9.5µM
SMILES	Rab9 promoter act	SMN2 splice up	ELG1 DNA repair	ELG1 genotox	NPC1 promoter act	FLuc modulator
CCn1c(=O)c2cc(C(=O)NC3CCC(C)CC3)sc2c2ccccc21 (centres undefined)	nt	i	nt	nt	nt	i
Cc1ccc(-n2c3nc(=O)[nH]c(=O)c-3cc3c(C)nn(-c4ccccc4)c32)cc1Cl	nt	i	nt	nt	nt	i
COc1cc(/C=N/NC(=O)CSc2ccccn2)ccc1O	i	nt	?	i	i	?
CC(=O)c1cccc(NC(=O)c2cnn(-c3cccc(C)c3)c2-n2cccc2)c1	nt	nt	nt	nt	nt	i
CCOC(=O)Cn1cnc2c(sc3nc(C)cc(C)c32)c1=O	?	nt	?	?	?	12µM
Cc1ccc2nc(-c3ccc(NS(=O)(=O)c4ccc(F)c(F)c4)cc3)sc2c1	1.6µM	?	?	?	2.8µM	1.2µM
CCOc1ccc(CNc2cc(C)nc3nc(-c4cccc(C)c4)nn23)cc1OC	nt	nt	nt	nt	nt	5.4µM
COc1ccc(OC)c(N/C=C/C(=O)c2ccccc2)c1	?	nt	?	?	?	0.067µM
Cc1cccc(NC(=S)NC(=O)/C=C/c2ccco2)c1	i	i	?	?	i	?
CCCC(=O)N1CCc2cc(-c3nc(N)sc3C)ccc21	3.2µM	nt	?	?	?	12µM
Cc1ccccc1NC(=O)c1sc2nc(-c3ccncc3)ccc2c1N	nt	i	nt	nt	nt	i
O=C(N/N=C/c1ccncc1)c1cccc(NC(=O)c2ccc(Cl)cc2)c1	i	i	i	i	i	i
CC(NC(=O)c1ccc(C23CC4CC(CC(C4)C2)C3)cc1)C(=O)O (centres undefined)	i	i	?	i	i	19µM
Brc1ccc(-c2csc(N/N=C/c3ccco3)n2)cc1	?	?	?	i	?	?
CC1=NN(c2ccccc2)C(=O)/C1=C\c1ccc(Br)s1	i	i[1.84 µM]	?	?	i	9.53µM
CCCSc1ncc(Cl)c(C(=O)Nc2sc3c(c2C(=O)NCC)CCCC3)n1	nt	i	nt	nt	nt	i
Cc1ccc2nc(NC(=O)Cc3cccs3)sc2c1	?	?	?	?	2.2µM	8.5µM
Cc1ccc(/C=C2/C(=O)ON=C2c2ccccc2)o1	i	nt	?	i	i	?
Cc1ccc(NC(=O)N(C)c2ccccc2)cc1	i	nt	?	i	i	?
Cc1ccc(S(=O)(=O)Cn2nnnc2C(C(C)C)N2CCN(c3nc4ccccc4s3)CC2)cc1 (centres undefined)	i	i	18µM	i	i	i
Cc1ccc(C2CC(=O)N(Cc3ccccc3)c3c2c(C)nn3-c2nc(C)cc(C)n2)cc1 (centres undefined)	nt	nt	nt	nt	nt	i
Cc1ccc(Cn2cnc3c(oc4ccccc43)c2=O)cc1	nt	nt	nt	nt	nt	i
Cc1ccccc1-c1cc(-c2ccccc2O)on1	?	7.08µM	?	?	?	1.9µM
CC(Oc1ccccc1)C(=O)Nc1nc(-c2ccccn2)cs1 (centres undefined)	i	nt	?	i	i	i
O=C(Nc1ccc(N2CCCCC2)cc1)c1ccc2ccccc2n1	2.82µM	i	i	?	?	4.78µM
SMILES	Rab9 promoter act	SMN2 splice up	ELG1 DNA repair	ELG1 genotox	NPC1 promoter act	FLuc modulator
COc1ccccc1NC(=O)c1sc2ncn(Cc3ccccc3Cl)c(=O)c2c1C	nt	nt	nt	nt	nt	i
O=c1c2[nH]c3ccccc3c2ncn1C1CCCCC1	?	i	?	?	4.5µM	?
CCOC(=O)c1ccc(NC(=O)CSc2ccc(-c3ccccn3)nn2)cc1	i	nt	i	?	i	11µM
CCOC(=O)N1CCN(CC(=O)Nc2nc3ccccc3s2)CC1	i	nt	i	i	i	i
O=S(=O)(c1cccc(-c2csc(-c3cccnc3)n2)c1)N1CCCCC1	i	i	i	i	i	i
O=C(/C=C/c1ccccc1)Nc1nc(-c2cccs2)ns1	nt	nt	nt	nt	nt	i
OCc1cc(Br)ccc1OCc1nc2ccccc2s1	2.8µM	nt	?	?	3.2µM	5.4µM
CCCOc1ccc(C(=O)Nc2cccnc2)cc1	?	nt	?	10µM	2.8µM	11µM
